Of roughly 8,800 targets only a part is listed; those with a hit were picked by preference. About 0.5% of all pairs of compound and target were hits. A number with no mark means an inactive call.
Assays:
Test in all cases: log2 fold change, soluble protein after heating vs DMSO (PISA); higher = thermal stabilisation; K562 lysate, 10 uM; active = over 0.2 and 3.5 SD of the protein, either way, in both replicates (recomputed)
ibrutinib = compound: C=CC(=O)N1CCC[C@@H](n2nc(-c3ccc(Oc4ccccc4)cc3)c3c(N)ncnc32)C1 [ibrutinib]
Procedure, shortened: (§1)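 Pellets of K562 cells were dounce-homogenised in PBS pH 7.4 with 1 mM MgCl2, and the crude extract was held at 1 mg/mL protein for a 30 min treatment with 10 μM compound. Aliquots were heated for 3 min over 48°C-58°C and pooled before NP-40 was added to 0.5% at 4°C. The supernatant from 21,000xg for 90 min was quantified by TMTpro 16plex LC-MS/MS with channel sums equalised. Values are reported from duplicates as log-two fold change in thermal stability relative to solvent controls.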

[1] = compound: CC(=O)c1cnc2ccc(-c3cc(Cl)c(O)c(Cl)c3)nc2c1N[C@H]1CC[C@H](CN(C)C)CC1
Procedure, shortened: as §1

ralimetinib = compound: CC(C)(C)Cn1c(N)nc2ccc(-c3[nH]c(C(C)(C)C)nc3-c3ccc(F)cc3)nc21 [ralimetinib]
Procedure, shortened: as §1

[2] = compound: CC(C)(O)CC(=O)NCCn1ccc2ncnc(Nc3ccc(Oc4cccc(C(F)(F)F)c4)c(Cl)c3)c21
Procedure, shortened: as §1

[3] = compound: CC(C)C1=C2N=C(C=C(N2N=C1)NCC3=CC=CC=C3)NCCCCCCN
Procedure, shortened: as §1

[4] = compound: CC1=C(C(CC(=O)N1)C2=CC=C(C=C2)C(F)(F)F)C(=O)NC3=C(C=C4C(=C3)C=NN4)F
Procedure, shortened: as §1

[5] = compound: CC1=C(C2=C(C=C1)C(=O)C3=CC=CC=C3N2CCCN)C
Procedure, shortened: as §1

[6] = compound: CC1=C(C=C(C=C1)NC(=O)C2=CC(=CC=C2)C(C)(C)C#N)NC3=CC4=C(C=C3)N=CN(C4=O)C
Procedure, shortened: as §1

[7] = compound: CC1=C(C=C(C=C1)NC(=O)C2=CC(=CC=C2)N(C)C)NC(=O)C3=CC=C(C=C3)O
Procedure, shortened: as §1

[8] = compound: CC1=CC=C(C=C1)SC2=C3C=C(SC3=CN=C2)C(=O)N
Procedure, shortened: as §1

vemurafenib = compound: CCCS(=O)(=O)Nc1ccc(F)c(C(=O)c2c[nH]c3ncc(-c4ccc(Cl)cc4)cc23)c1F [vemurafenib]
Procedure, shortened: as §1

[9] = compound: CCCS(=O)(=O)Nc1ccc(F)c(C(=O)c2c[nH]c3ncc(Cl)cc23)c1F
Procedure, shortened: as §1

barasertib = compound: CCN(CCCOc1ccc2c(Nc3cc(CC(=O)Nc4cccc(F)c4)[nH]n3)ncnc2c1)CCOP(=O)(O)O [barasertib]
Procedure, shortened: as §1

[10] = compound: CC[C@@H]1C(=O)N(C)c2cnc(Nc3ccc(C(=O)NC4CCN(C)CC4)cc3OC)nc2N1C1CCCC1
Procedure, shortened: as §1

volasertib = compound: CC[C@@H]1C(=O)N(C)c2cnc(Nc3ccc(C(=O)N[C@H]4CC[C@H](N5CCN(CC6CC6)CC5)CC4)cc3OC)nc2N1C(C)C [volasertib]
Procedure, shortened: as §1

[11] = compound: CCn1c(C(=O)N(C2CC2)C2CC2)cc2c3c(ncn3C)c(Nc3cc(C)n(C)n3)nc21
Procedure, shortened: as §1

[12] = compound: CCn1cc(-c2ccnc3[nH]c(-c4cccc(CN(C)C)c4)cc23)c(-c2ccc(NC(=O)N(C)C)cc2)n1
Procedure, shortened: as §1

[13] = compound: CN1CCC(CNc2ccc3ncc(-c4cccc(OC(F)(F)F)c4)n3n2)CC1
Procedure, shortened: as §1

saracatinib = compound: CN1CCN(CCOc2cc(OC3CCOCC3)c3c(Nc4c(Cl)ccc5c4OCO5)ncnc3c2)CC1 [saracatinib]
Procedure, shortened: as §1

sotrastaurin = compound: CN1CCN(c2nc(C3=C(c4c[nH]c5ccccc45)C(=O)NC3=O)c3ccccc3n2)CC1 [sotrastaurin]
Procedure, shortened: as §1

UniProt Q92844, sequence (Q92844 whole entry, looked up): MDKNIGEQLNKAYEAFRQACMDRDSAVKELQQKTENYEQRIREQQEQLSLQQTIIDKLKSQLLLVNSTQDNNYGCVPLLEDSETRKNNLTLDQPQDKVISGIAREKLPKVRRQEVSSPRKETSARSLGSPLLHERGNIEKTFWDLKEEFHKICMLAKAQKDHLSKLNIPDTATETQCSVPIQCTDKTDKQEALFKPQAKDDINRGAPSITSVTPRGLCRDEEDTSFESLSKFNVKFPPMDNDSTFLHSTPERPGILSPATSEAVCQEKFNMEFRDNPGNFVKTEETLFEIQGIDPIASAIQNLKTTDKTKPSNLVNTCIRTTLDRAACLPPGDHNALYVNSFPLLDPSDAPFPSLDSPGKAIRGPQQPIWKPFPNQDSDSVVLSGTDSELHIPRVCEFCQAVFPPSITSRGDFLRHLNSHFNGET
UniProt P05455, sequence (P05455 whole entry, looked up): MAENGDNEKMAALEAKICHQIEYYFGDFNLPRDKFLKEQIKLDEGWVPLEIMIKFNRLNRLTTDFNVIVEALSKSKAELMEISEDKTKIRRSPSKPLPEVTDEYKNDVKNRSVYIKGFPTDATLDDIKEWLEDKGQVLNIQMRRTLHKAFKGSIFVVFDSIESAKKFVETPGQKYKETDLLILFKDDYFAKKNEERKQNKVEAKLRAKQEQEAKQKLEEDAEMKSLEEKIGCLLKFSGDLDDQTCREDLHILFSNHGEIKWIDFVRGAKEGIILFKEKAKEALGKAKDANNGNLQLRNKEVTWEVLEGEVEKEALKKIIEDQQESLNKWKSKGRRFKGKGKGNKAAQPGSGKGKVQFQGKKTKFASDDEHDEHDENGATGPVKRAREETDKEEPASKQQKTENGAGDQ
UniProt Q99963, sequence (Q99963 whole entry, looked up): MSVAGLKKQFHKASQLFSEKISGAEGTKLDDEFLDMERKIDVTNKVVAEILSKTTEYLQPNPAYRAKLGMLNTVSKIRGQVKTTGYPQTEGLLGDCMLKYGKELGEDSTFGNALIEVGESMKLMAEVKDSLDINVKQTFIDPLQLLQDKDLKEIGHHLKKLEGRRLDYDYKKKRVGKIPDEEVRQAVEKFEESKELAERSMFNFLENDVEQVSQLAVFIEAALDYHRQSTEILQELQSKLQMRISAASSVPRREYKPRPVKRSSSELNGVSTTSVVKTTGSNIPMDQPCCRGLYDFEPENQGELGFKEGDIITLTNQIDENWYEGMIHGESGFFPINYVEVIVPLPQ
UniProt O15198, sequence (O15198 whole entry, looked up): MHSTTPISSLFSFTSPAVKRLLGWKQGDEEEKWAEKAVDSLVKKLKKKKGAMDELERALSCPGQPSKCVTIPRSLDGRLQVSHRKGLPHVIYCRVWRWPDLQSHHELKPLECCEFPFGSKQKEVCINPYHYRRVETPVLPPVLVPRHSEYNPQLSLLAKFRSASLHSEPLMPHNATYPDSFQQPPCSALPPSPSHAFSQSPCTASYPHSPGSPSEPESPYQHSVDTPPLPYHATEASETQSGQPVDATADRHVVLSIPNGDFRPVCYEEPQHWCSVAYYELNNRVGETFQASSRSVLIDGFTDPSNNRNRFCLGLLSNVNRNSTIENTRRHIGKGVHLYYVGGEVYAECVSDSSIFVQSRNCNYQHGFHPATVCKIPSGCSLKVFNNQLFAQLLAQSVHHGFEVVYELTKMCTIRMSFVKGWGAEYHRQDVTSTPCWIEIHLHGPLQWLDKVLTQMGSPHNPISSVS
UniProt Q8TBC3, sequence (Q8TBC3 whole entry, looked up): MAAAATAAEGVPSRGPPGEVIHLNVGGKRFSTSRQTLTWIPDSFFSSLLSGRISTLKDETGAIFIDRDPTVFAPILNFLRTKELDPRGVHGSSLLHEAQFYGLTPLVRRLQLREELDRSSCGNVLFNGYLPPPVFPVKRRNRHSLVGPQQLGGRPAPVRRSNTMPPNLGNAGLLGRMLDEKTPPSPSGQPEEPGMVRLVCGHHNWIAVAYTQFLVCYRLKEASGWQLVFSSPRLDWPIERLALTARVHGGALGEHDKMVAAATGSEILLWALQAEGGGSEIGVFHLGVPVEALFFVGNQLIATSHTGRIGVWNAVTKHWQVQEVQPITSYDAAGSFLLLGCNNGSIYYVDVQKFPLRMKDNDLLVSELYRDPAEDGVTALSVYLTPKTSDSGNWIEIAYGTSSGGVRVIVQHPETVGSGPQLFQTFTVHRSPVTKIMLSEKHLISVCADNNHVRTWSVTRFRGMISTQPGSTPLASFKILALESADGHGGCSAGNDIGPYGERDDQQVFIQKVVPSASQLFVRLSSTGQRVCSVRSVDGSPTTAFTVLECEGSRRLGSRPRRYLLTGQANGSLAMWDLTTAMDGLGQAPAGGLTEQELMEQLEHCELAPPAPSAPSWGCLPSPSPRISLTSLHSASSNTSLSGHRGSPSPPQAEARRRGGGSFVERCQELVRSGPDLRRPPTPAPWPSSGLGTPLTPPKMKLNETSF
UniProt Q13242, sequence (Q13242 whole entry, looked up): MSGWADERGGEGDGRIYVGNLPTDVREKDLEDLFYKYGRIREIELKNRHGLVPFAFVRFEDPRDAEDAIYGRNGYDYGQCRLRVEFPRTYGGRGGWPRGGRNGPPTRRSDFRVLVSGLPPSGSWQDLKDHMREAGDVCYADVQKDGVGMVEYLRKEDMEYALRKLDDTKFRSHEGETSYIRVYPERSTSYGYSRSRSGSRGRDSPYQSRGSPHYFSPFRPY
UniProt P62316, sequence (P62316 whole entry, looked up): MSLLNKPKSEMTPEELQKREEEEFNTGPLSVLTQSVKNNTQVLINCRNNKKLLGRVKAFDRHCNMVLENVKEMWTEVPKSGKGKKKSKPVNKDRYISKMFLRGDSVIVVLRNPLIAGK
UniProt Q9HBR0, sequence (Q9HBR0 whole entry, looked up): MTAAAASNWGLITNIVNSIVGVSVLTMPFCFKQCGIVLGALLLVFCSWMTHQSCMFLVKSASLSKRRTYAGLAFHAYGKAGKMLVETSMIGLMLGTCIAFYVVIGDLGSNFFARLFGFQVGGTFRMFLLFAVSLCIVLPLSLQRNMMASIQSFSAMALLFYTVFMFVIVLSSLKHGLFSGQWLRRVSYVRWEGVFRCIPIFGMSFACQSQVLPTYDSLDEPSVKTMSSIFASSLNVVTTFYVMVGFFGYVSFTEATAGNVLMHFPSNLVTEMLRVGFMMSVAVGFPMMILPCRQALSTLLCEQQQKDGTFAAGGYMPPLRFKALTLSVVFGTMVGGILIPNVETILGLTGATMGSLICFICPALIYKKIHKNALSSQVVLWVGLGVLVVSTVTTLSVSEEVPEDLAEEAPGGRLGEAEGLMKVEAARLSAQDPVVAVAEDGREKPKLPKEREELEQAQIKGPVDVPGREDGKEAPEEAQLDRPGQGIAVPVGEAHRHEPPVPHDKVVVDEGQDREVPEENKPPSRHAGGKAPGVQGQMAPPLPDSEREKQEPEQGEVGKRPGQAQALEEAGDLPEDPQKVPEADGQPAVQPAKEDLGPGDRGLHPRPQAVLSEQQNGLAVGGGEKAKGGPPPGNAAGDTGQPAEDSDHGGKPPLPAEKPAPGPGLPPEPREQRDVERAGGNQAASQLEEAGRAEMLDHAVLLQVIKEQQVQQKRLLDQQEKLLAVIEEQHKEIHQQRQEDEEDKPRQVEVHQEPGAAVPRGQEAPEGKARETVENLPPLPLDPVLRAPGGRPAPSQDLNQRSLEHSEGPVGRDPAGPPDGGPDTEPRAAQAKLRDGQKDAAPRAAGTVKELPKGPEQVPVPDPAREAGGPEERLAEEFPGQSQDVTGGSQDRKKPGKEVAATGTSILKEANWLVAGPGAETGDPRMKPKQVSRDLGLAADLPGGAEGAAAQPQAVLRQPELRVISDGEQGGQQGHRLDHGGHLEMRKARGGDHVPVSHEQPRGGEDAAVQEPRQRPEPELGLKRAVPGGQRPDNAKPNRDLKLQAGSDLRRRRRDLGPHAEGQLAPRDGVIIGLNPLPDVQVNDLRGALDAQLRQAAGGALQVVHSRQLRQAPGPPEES
UniProt Q16637, sequence (Q16637 whole entry, looked up): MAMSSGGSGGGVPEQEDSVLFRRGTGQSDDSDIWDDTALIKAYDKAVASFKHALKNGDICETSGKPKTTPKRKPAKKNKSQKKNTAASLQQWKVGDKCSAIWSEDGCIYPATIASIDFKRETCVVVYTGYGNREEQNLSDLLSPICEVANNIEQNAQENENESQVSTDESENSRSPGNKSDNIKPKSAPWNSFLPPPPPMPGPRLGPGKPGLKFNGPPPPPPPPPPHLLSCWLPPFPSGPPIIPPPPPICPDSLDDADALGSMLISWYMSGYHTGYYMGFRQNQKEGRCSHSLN
UniProt O00506, sequence (O00506 whole entry, looked up): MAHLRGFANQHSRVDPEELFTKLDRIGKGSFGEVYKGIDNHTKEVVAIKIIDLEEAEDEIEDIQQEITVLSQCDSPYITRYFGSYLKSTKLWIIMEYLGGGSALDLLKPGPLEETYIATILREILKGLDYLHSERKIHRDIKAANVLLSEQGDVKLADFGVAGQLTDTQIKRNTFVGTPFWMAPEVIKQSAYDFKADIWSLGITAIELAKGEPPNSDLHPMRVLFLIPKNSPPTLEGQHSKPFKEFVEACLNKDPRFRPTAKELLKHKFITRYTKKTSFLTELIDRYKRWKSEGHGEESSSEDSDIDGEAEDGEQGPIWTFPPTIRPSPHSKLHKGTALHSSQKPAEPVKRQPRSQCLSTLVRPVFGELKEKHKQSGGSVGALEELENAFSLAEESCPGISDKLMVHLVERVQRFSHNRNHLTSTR
UniProt Q9BWW4, sequence (Q9BWW4 whole entry, looked up): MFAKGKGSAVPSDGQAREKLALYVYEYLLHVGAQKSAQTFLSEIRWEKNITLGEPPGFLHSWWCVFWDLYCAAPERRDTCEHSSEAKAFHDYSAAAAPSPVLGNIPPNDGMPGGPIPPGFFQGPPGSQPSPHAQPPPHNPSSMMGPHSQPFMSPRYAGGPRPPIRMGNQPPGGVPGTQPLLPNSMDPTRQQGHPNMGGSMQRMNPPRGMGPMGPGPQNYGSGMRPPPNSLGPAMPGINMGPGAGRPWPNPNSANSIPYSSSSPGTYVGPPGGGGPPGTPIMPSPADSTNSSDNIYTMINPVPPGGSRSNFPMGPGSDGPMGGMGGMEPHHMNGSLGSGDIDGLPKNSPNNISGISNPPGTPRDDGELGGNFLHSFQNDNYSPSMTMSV

Target | log2 fold change (ibrutinib) | log2 fold change [1] | log2 fold change (ralimetinib) | log2 fold change [2] | log2 fold change [3] | log2 fold change [4] | log2 fold change [5] | log2 fold change [6] | log2 fold change [7] | log2 fold change [8] | log2 fold change (vemurafenib) | log2 fold change [9] | log2 fold change (barasertib) | log2 fold change [10] | log2 fold change (volasertib) | log2 fold change [11] | log2 fold change [12] | log2 fold change [13] | log2 fold change (saracatinib) | log2 fold change (sotrastaurin)
SNRPD2 (UniProt P62316) | -0.028 | -0.033 | -0.018 | -0.041 | 0.007 | -0.011 | 0.016 | 0.01 | 0.015 | -0.005 | -0.008 | -0.019 | 0.001 | 0.058 | 0.033 | 0.018 | -0.083 | 0.051 | -0.021 | 0.011
TANK (UniProt Q92844) | 0.042 | 0.086 | -0.049 | -0.003 | 0.044 | 0.061 | 0.018 | 0 | 0.054 | 0.002 | 0.023 | 0.004 | 0.007 | -0.026 | -0.02 | 0.004 | 0.18 | -0.054 | 0.01 | 0
SLC38A10 (UniProt Q9HBR0) | 0.103 | -0.047 | -0.025 | -0.056 | -0.007 | -0.051 | -0.018 | 0.032 | -0.001 | -0.027 | 0.1 | -0.008 | 0.014 | 0.111 | -0.015 | -0.022 | -0.229 (active) | 0.022 | 0.024 | 0.015
STK25 (UniProt O00506) | -0.021 | 0.165 | -0.071 | 0.007 | -0.006 | -0.02 | -0.038 | -0.042 | 0.035 | -0.025 | -0.018 | -0.005 | 0.017 | -0.034 | -0.078 | -0.042 | -0.037 | 0.016 | -0.026 | 0.022
SUZ12 (UniProt Q15022) | -0.043 | 0.013 | 0.003 | -0.036 | 0.007 | -0.023 | -0.09 | 0.289 (active) | 0.048 | -0.01 | 0.012 | 0.022 | -0.012 | 0.024 | -0.001 | 0.012 | -0.026 | -0.002 | -0.019 | 0
SRM (UniProt P19623) | 0.018 | 0.007 | 0.025 | -0.047 | -0.011 | -0.003 | -0.006 | 0.003 | 0 | -0.011 | -0.004 | -0.003 | -0.008 | -0.02 | -0.034 | -0.001 | 0.015 | 0 | 0.02 | 0.011
STK39 (UniProt Q9UEW8) | -0.114 | 0.011 | 0.012 | -0.041 | -0.015 | 0.007 | -0.045 | -0.02 | 0.037 | -0.019 | 0.002 | 0.01 | 0.012 | -0.046 | -0.048 | 0.001 | -0.013 | -0.027 | -0.002 | 0.02
SSB (UniProt P05455) | -0.007 | -0.009 | -0.005 | -0.006 | 0.004 | -0.015 | -0.013 | -0.006 | 0.007 | 0.006 | -0.004 | -0.02 | -0.001 | -0.011 | 0.011 | 0.002 | 0.011 | -0.021 | -0.015 | -0.016
SH3GL3 isoform 3 (UniProt Q99963) | 0.042 | -0.104 | -0.014 | 0.004 | 0.001 | -0.017 | -0.045 | 0.027 | 0.042 | -0.102 | 0.08 | 0.012 | 0.063 | -0.032 | -0.049 | -0.051 | -0.761 (active) | 0.33 | -0.008 | 0.035
SMC6 (UniProt Q96SB8) | 0.021 | -0.006 | 0.005 | -0.012 | 0.023 | 0.065 | 0.006 | 0.006 | 0.001 | -0.01 | 0.044 | 0.01 | 0.014 | 0.047 | -0.031 | 0.012 | -0.036 | 0.024 | 0.046 | 0.027
SHKBP1 (UniProt Q8TBC3) | 0.064 | -0.02 | 0.063 | 0.006 | 0.067 | -0.005 | -0.051 | 0.038 | 0.052 | 0.004 | 0.079 | -0.017 | 0.03 | -0.038 | 0.033 | -0.058 | -0.093 | 0.103 | 0.013 | 0.017
SSBP3 (UniProt Q9BWW4) | 0.435 (active) | -0.024 | 0 | -0.038 | -0.02 | -0.021 | -0.018 | -0.018 | 0 | 0.054 | -0.02 | -0.033 | -0.049 | -0.001 | 0.008 | 0.038 | -0.03 | -0.083 | 0.068 | -0.005
SMAD9 (UniProt O15198) | -0.025 | -0.018 | -0.034 | 0.029 | 0.021 | -0.038 | 0.079 | -0.028 | -0.072 | -0.029 | -0.045 | -0.003 | 0.032 | -0.011 | 0.024 | 0.111 | 0.021 | 0.048 | 0.08 | 0.007
STK38 (UniProt Q15208) | 0.008 | 0.361 (active) | 0.036 | 0.048 | 0.025 | 0.006 | 0.017 | 0.014 | -0.003 | 0.002 | -0.046 | -0.012 | 0.031 | -0.112 | -0.092 | 0.019 | 0.122 | 0.002 | -0.019 | 0.02
SMN1 (UniProt Q16637) | -0.085 | -0.028 | 0.01 | -0.01 | 0.002 | 0.001 | -0.018 | 0.018 | 0.137 | -0.045 | 0.031 | 0.075 | -0.056 | -0.026 | 0 | -0.037 | -0.073 | -0.031 | 0.053 | -0.039
SRSF9 (UniProt Q13242) | -0.009 | -0.009 | 0.001 | -0.031 | -0.031 | -0.019 | -0.089 | 0.047 | -0.028 | -0.007 | -0.104 | 0.009 | 0.049 | -0.05 | -0.029 | 0.03 | -0.006 | -0.029 | -0.021 | -0.064
